Source: PubChem
proKLK7 act = activators of human kallikrein-7 zymogen | purified proKLK7, EDANS-DABCYL substrate fluorescence; 100% is mature enzyme control, 0% vehicle | 370,000 tested, 0.9% active | AID 652039 | P49862 | activation, % at 7 µM;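 active = activation above the mean of all tested compounds plus 3 SD, computed per campaign excluding outliers beyond control limits, cut at about 13% in these data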
FAS-TE inh = FAS thioesterase (human) inhibition; recombinant FAS-TE, OMFH fluorogenic substrate, fluorescence endpoint; inhibition, % at 15 µM; 360,000 tested, 0.67% active; AID 602261;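 active = compounds whose normalised, plate-corrected inhibition of enzyme fluorescence in the single-dose primary screen is 50% or more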;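 note: 0% = DMSO with enzyme and 100% = substrate without enzyme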
ADAM10 inh = inhibits human ADAM10; O14672; recombinant ADAM10, EDANS/DABCYL FRET peptide cleavage, 3 h; inhibition, % at 7 µM; 370,000 tested, 0.62% active;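 active = inhibition above a per-campaign cutoff equal to the mean of compounds falling between control-based bounds plus 3 SD, cut at about 20% in these data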;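 note: 0% = DMSO wells while the 100% control is not disclosed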
NR3A LBD binder = modulators (binders) of human NR3A ligand-binding domain; NR3A LBD differential scanning fluorimetry, Tm shift; 0% = protein alone, 100% = glycine-bound protein; Tm shift relative to glycine control, % at 25 µM; 340,000 tested, 2.5% active;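 active = melting temperature shift of at least 10% of the positive control shift, at one fixed dose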
ADAM17 inh = ADAM17 inhibition, QFRET primary screen; P78536; recombinant ADAM17, EDANS/DABCYL FRET peptide cleavage; inhibition, % at 6.95 µM; 370,000 tested, 0.83% active; AID 720648;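 active = inhibition above the mean of compounds lying between control limits plus 3 SD, set per campaign, cut at about 8.5% in these data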;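 note: 0% = DMSO-only wells as the low control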
FAS-TE inh conf = FAS thioesterase (human) inhibition, confirmation; shares compounds with FAS-TE inh; recombinant FAS-TE, OMFH fluorogenic substrate, fluorescence; inhibition, % at 15 µM; 2,300 tested, 45% active;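 active = compounds inhibiting the enzyme by at least 50% at 15 µM in any one of the replicates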;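 note: 0% = enzyme with DMSO only and 100% = wells lacking enzyme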
ADAM10 confirm = confirmation of inhibitors of human ADAM10; shares compounds with ADAM10 inh; ADAM10 QFRET peptide cleavage, EDANS fluorescence; inhibition, % at 6.95 µM; 2,100 tested, 1% active; AID 743208;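 active = inhibition above about 20% chosen separately for each screening run, limit read from the data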;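 note: 0% = DMSO wells and 100% = marimastat wells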
ADAM17 ctr = ADAM17 inhibition, counter-screen for ADAM10 exosite hits; shares compounds with ADAM10 inh; ADAM17 QFRET peptide cleavage, EDANS fluorescence; inhibition, % at 6.95 µM; 2,100 tested, 0.5% active; AID 743214;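 active = mean triplicate inhibition above the solvent-only control wells' mean plus 3 SD, cut at about 12% in these data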;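 note: 0% = DMSO wells and 100% = marimastat wells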
ADAM10 ctr = ADAM10 inhibition, counter-screen for ADAM17 exosite hits; shares compounds with ADAM17 inh; recombinant ADAM10, EDANS/DABCYL FRET peptide cleavage, 3 h; inhibition, % at 6.95 µM; 2,900 tested, 47% active; AID 743256;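 active = mean inhibition over the triplicate runs exceeds the activity threshold set in the earlier primary screen, cut at about 20% in these data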;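 note: 0% = DMSO wells and 100% = marimastat wells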
ADAM17 confirm = confirmation of inhibitors of human ADAM17 | recombinant ADAM17, EDANS/DABCYL QFRET peptide cleavage | 2,900 tested, 65% active | AID 743257 | inhibition, % at 6.95 µM | shares compounds with ADAM17 inh;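 active = mean inhibition across replicates above the hit cutoff set in the primary screen, cut at about 8.5% in these data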;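 note: 0% = DMSO wells and 100% = marimastat wells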
The depositor's hits bear a star. Hits are enriched below; roughly 4.6% of the tested compounds scored in any of these assays.

`CC(C)(C)c1cc(C(=O)NNc2cc(C(F)(F)F)ccc2Cl)n(Cc2ccccc2)n1` gave proKLK7 act -0.1, FAS-TE inh 54.0*, ADAM10 inh 19.0, NR3A LBD binder 3.4, ADAM17 inh 10.2*, FAS-TE inh conf 14.9, ADAM10 ctr 27.4* and ADAM17 confirm 10.3*.
CN(C(=O)Nc1ccc(Cl)cc1Cl)[C@H]1c2cc(Br)ccc2OC[C@H]1CO was read as proKLK7 act 1.1, FAS-TE inh 50.2*, ADAM10 inh 26.8*, NR3A LBD binder -6.8, ADAM17 inh 14.8*, FAS-TE inh conf 49.7*, ADAM10 confirm 3.6, ADAM17 ctr 0.9, ADAM10 ctr 27.7* and ADAM17 confirm 12.1*.
Screening CCn1c(SCC(=O)Nc2ncc(C(F)(F)F)cc2Cl)nnc1-c1cccc(C)c1 returned proKLK7 act 0.3, FAS-TE inh 79.8*, ADAM10 inh 3.6, NR3A LBD binder 0.3, ADAM17 inh 10.0*, FAS-TE inh conf 81.4*, ADAM10 ctr 1.4 and ADAM17 confirm 1.9.
For CCCCCCCCN1C(=O)[C@@H](CC(=O)NCc2cccc3ccccc23)C[C@@]2(C(=O)OC)C1=C[C@H](COCc1ccccc1)O[C@@H]2C the results were proKLK7 act 0.1, ADAM10 inh 5.1 and ADAM17 inh 3.3.
Screening CC(=O)c1cc(-c2ccccc2S(=O)(=O)NC(C)(C)C)c(=O)n2c1CCC2 returned proKLK7 act -0.1, ADAM10 inh 2.2 and ADAM17 inh -1.5.
For O=C(OCc1csc(Nc2ccccc2)n1)c1ccc(Cl)cc1 the results were proKLK7 act -0.6, FAS-TE inh 51.7*, ADAM10 inh 23.5*, NR3A LBD binder 10.7*, ADAM17 inh 12.1*, FAS-TE inh conf 14.0, ADAM10 confirm 10.7, ADAM17 ctr 3.9, ADAM10 ctr 44.9* and ADAM17 confirm 18.4*.
`COc1ccc2c(c1)OC[C@H]1[C@H]2N2C(=O)CN(Cc3ccc(Cl)cc3)C(=O)[C@@]2(C)[C@H]1c1ccccc1` gave proKLK7 act -0.6, FAS-TE inh 74.9*, ADAM10 inh 16.0, NR3A LBD binder -14.2, ADAM17 inh 9.9*, FAS-TE inh conf 28.7, ADAM10 ctr 28.9* and ADAM17 confirm 13.3*.
`Cc1ccc(S(=O)(=O)Nc2ccc(-c3csc(-c4ccccc4)n3)cc2)cc1` gave proKLK7 act -1.4, FAS-TE inh 72.3*, ADAM10 inh 31.1*, NR3A LBD binder 24.4*, ADAM17 inh 15.5*, FAS-TE inh conf 27.4, ADAM10 confirm 19.1, ADAM17 ctr 5.5, ADAM10 ctr 24.1* and ADAM17 confirm 19.8*.
COc1cccc(NC(=O)Nc2c(-c3ccc(F)cc3)nc3ncccn23)c1 was read as proKLK7 act 1.5, ADAM10 inh -204.2 and ADAM17 inh -66.1.
Screening Cc1ccc(C)c2nc3sc(C(=O)N4CCOCC4)c(N)c3cc12 returned proKLK7 act 2.9, FAS-TE inh -3.5, ADAM10 inh -114.6, NR3A LBD binder 3.4 and ADAM17 inh -40.1.
For O=C(c1ccncc1)N(c1ccc2oc3c(c2c1)CCCC3)S(=O)(=O)c1ccc(F)cc1 the results were proKLK7 act 0.1, FAS-TE inh 64.7*, ADAM10 inh 17.4, NR3A LBD binder -3.8, ADAM17 inh 8.8*, FAS-TE inh conf 42.9, ADAM10 ctr 9.3 and ADAM17 confirm 7.2.
O=C1Nc2ccccc2/C1=C/c1cccnc1 was read as proKLK7 act 0.3, FAS-TE inh -3.4, ADAM10 inh 8.7, NR3A LBD binder -0.2 and ADAM17 inh 1.0.
Screening COc1ccc(-c2cc3ccccc3oc2=O)cc1 returned proKLK7 act 8.1, FAS-TE inh 11.3, ADAM10 inh inactive, NR3A LBD binder 1.4 and ADAM17 inh -212.8.
Screening Cc1ccc(NC(=O)CN2C(=O)COc3ccc(S(=O)(=O)N4CCCC4)cc32)c(C)c1 returned proKLK7 act -0.1, FAS-TE inh 1.0, ADAM10 inh 5.1, NR3A LBD binder 0.3 and ADAM17 inh 2.8.
COc1ccc2c(c1)[C@H]1[C@H](CO2)[C@H](c2ccccc2)[C@]2(C)C(=O)Nc3cc(F)ccc3C(=O)N12 was read as proKLK7 act -0.2, FAS-TE inh 53.7*, ADAM10 inh 13.4, NR3A LBD binder -13.6, ADAM17 inh 10.0*, FAS-TE inh conf 29.6, ADAM10 ctr -9.7 and ADAM17 confirm -0.5.
For Cc1cccc(NS(=O)(=O)c2ccc3[nH]c(=O)cc(C(=O)OC(C)C(=O)Nc4ccc([N+](=O)[O-])cc4)c3c2)c1 (stereo unspecified) the results were proKLK7 act -3.5, FAS-TE inh 87.4*, ADAM10 inh 25.4*, NR3A LBD binder 11.1*, ADAM17 inh 15.4*, FAS-TE inh conf 93.0*, ADAM10 confirm 9.5, ADAM17 ctr 4.4, ADAM10 ctr 4.5 and ADAM17 confirm 11.6*.
`CCCCCCCCOC(=O)C1=C(C)Nc2nnnn2C1c1cccs1` (stereo unspecified) gave proKLK7 act 0.9, FAS-TE inh 62.3*, ADAM10 inh 20.3*, NR3A LBD binder -7.3, ADAM17 inh 10.2*, FAS-TE inh conf 40.7, ADAM10 confirm 8.3, ADAM17 ctr 3.2, ADAM10 ctr 20.7* and ADAM17 confirm 8.4.
For O=C(OCC#CCSc1nnc(-c2cccc3ccccc23)o1)c1ccc(F)nc1 the results were ADAM10 inh -60.5 and ADAM17 inh -18.2.
COc1ccc([C@@H]2[C@@H]3C(=O)N(C(C)(C)C)C(=O)[C@@H]3[C@]3(CC(C)C)C(=O)N(c4cccc(Br)c4)C(=O)N23)cc1 was read as proKLK7 act 0.1, FAS-TE inh 57.9*, ADAM10 inh 26.7*, NR3A LBD binder -3.2, ADAM17 inh 10.1*, FAS-TE inh conf 40.0, ADAM10 confirm 6.8, ADAM17 ctr 1.3, ADAM10 ctr 23.2* and ADAM17 confirm 15.6*.
